Test [1] is described as follows: kinase inhibitors against Plasmodium liver-stage infection, cell-based, known kinase inhibitor set, luminescence, hepatoma host viability (AID 624392).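 Note: infected cells incubated roughly two days before readout.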 Particulars: Plasmodium liver stage in hepatoma cells, luciferase luminescence, concentration not given here; liver cell % of control: measured here: host liver cell viability; parasite % of control: stronger effect = lower value.

Test [2] is described as follows: modulators of glucocorticoid suppression of NF-kB, cell-based, luciferase, IL-1B stimulus, dexamethasone (AID 624486).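 For percent of negative control (+Dex): 100% = mean signal of vehicle control wells on the plate.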 As to conditions: NF-kB luciferase reporter, IL-1B + dexamethasone, luminescence; percent of negative control (+Dex): actives lie on both sides, concentration not given here; z-score: measured here: IL-1B alone, no Dex. Background: In a reporter assay the amount or activity of a reporter protein is the signal.

Test [3] in a line: kinase inhibitors altering Pseudomonas killing of worms, whole organism (AID 651566).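 Note: tested at 14 µM; sign flipped so higher z means a lower ratio.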 As to conditions: C. elegans killed by P. aeruginosa, survival ratio.
A short description of test [4]: activators of macrophage pro-inflammatory response, cell-based, murine, luminescence (AID 652131). As to conditions: murine macrophage pro-inflammatory reporter, stronger effect = higher value.
The nature of test [5]: IRF3 reporter activation in THP-1 macrophages, cell-based, PMA-stimulated THP-1, luminescence (AID 1053176). As to conditions: PMA-differentiated THP-1, IRF3 reporter luminescence; stronger effect = higher value.
Test [6] in a line: survival rescue of mitochondrial mutant cells in low glucose, primary screen, MELAS cybrids, Rieske KO mouse fibroblasts, CellTiter-Glo (AID 1508586;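 active = mean z-score across replicates of 1.96 or higher in either the MELAS or the Rieske mutant cell line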;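 note: z relative to plate mean and SD of compound and empty wells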). Background: Cellular ATP, detected with luciferase, serves as a proxy for viable cell number.
Test [7] can be described thus: stimulators of nuclear beta-catenin in C2C12, primary screen, imaging, WNT3A-conditioned medium, mouse C2C12, NPC library (AID 1117326; in the data active = nuclear beta-catenin stimulation mostly above about 4.2%, no sharp cut-off; inactive = mostly below about 10%). Particulars: stronger effect = higher value.
A short description of test [8]: stimulators of insulin release from INS-1E, primary screen, cell-based, 5 mM glucose, NPC library (AID 1117329;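 active = compound raises insulin release from rat beta cells at 5 mM glucose, no numeric limit stated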). As to conditions: rat INS-1E insulin secretion, at 10 µM, stronger effect = higher value.
Test [9] can be described thus: growth inhibition of GSK3B-pretreated HCT116 cells – cell-based, CellTiter-Glo, 0.2 to 20 µM (AID 1117336;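 active = compounds lowering colon cancer cell viability after pretreatment blocking the GSK3B kinase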). As to conditions: HCT116 viability after GSK3B inhibitor, at 20 µM, stronger effect = higher value.
Test [10] in a line: inhibition of endothelial tube formation, primary screen, imaging, VEGF stimulated, CD31 staining, tube area, NPC library (AID 1117340;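 active = compound that reduces growth-factor-driven endothelial tube area in a mixed cell culture, no cutoff stated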). As to conditions: VEGF-stimulated ADSC/ECFC co-culture, at 10 µM, stronger effect = higher value.
Test [11] can be described thus: glucagon-like peptide 1 release enhancers, primary assay, NCI-H716 cell line, NPC library (AID 1117341;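 active = compound raises GLP1 secretion from the human gut endocrine cells, with no numeric limit stated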). Particulars: NCI-H716 cells, at 10 µM, stronger effect = higher value.
Test [12] can be described thus: HCT116 colon cancer cell growth inhibition, primary screen, CellTiter-Glo luminescence, NPC library (AID 1117342;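 active = compounds that lower survival of HCT116 colon cancer cells in the luminescence readout, no numeric limit stated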). As to conditions: at 20 µM (top of the series).
The nature of test [13]: CellTiter-Glo luminescent readout of SW480 viability loss, NPC library primary (AID 1117343;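 active = compounds that lower viability of the colon cancer cells in the luminescence readout, with no numeric limit stated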). Particulars: CellTiter-Glo luminescence; at 20 µM (top of the series).
Test [14] can be described thus: decreased DLD-1 cellular survival, CellTiter-Glo luminescent readout, NPC compound collection, primary HTS (AID 1117346;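 active = compounds that lower survival of DLD-1 colon cancer cells in the luminescence readout, no cutoff given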). Particulars: DLD-1 viability, CellTiter-Glo luminescence; at 20 µM (top of the series).
[15] abbreviates: MELAS cybrid survival, CellTiter-Glo 48 h, stronger effect = higher value.
Where [16] appears, read: Rieske KO mouse fibroblast survival, CellTiter-Glo 72 h.

From PubChem BioAssay come the findings set out here.

The structures appear in SMILES notation. Activity calls are given as the source filed them. Unless noted, the rule behind the calls is not given here.

`CS(=O)(=O)CCNCc1ccc(-c2ccc3ncnc(Nc4ccc(OCc5ccccc5)c(Br)c4)c3c2)o1` came in with a liver cell % of control in test [1] of 107%. Moreover, the parasite % of control in test [1] is 127% (inactive). For the same compound, the percent of negative control (+Dex) in test [2] is 82% (inactive). Also, the z-score in test [2] was -0.54; in test [3], 0.135 (inactive); in test [4] it was 2.09 (inactive); in [6] (setting [15]), 0.203 (inactive); in [6] (setting [16]) it was -0.567. The fraction signal in test [5] was 0.0015 (inactive).
As for `Oc1cn2c(n1)Nc1ccc(Cl)c(Cl)c1C2`, the nuclear beta-catenin stimulation in test [7] (at 10 µM) is 0.1% (inactive); in test [7] (stimulation, at 2 µM), 2.5%. The insulin secretion stimulation in test [8] is 0.6% (inactive). Moreover, the viability decrease in test [9] was -54.9% (inactive). In addition, the tube area decrease in [10] was 40.1% (active). Further, the GLP1 secretion stimulation in [11] was 4.1% (inactive). Moreover, in test [12], the inhibition of viability is -2.2% (inactive). The viability decrease (inhibition) is -21.9% (inactive) in test [13] and -16.9% (inactive) in test [14].
`CCS(=O)(=O)c1ccc(OC)c(Nc2ncc(-c3cccc(F)c3)o2)c1` registered a liver cell % of control in test [1] of 140%. In addition, in test [1], the parasite % of control was 19.6% (inactive). For the same compound, the percent of negative control (+Dex) in test [2] is 84.5% (inactive). Moreover, the z-score in test [2] was -0.335; in test [3], -0.615 (inactive); in test [4], -0.303 (inactive); in test [6] (setting [15]), 1.69 (inactive); in test [6] (setting [16]), -0.478. In test [5], the fraction signal was -0.0005 (inactive).
For the compound `Cc1[nH]nc2c1N=C(c1ccccc1Cl)c1cc([N+](=O)[O-])ccc1N2`, in test [1], the liver cell % of control was found to be 92.3% and the parasite % of control is 32.5% (inactive). Moreover, in test [2], the percent of negative control (+Dex) was 104% (inactive) and the z-score was -1.15. The fraction signal in [5] was -0.0135 (inactive).
Regarding `c1ccc2sc(SSc3nc4ccccc4s3)nc2c1`, the nuclear beta-catenin stimulation in test [7] (at 10 µM) is 2.2% (inactive); in [7] (stimulation, at 2 µM), 0.3%. Besides, the insulin secretion stimulation in test [8] was -0.6% (inactive). The viability decrease in [9] was -0.8% (inactive). Further, in [10], the tube area decrease was -4.4% (inactive). Also, in [11], the GLP1 secretion stimulation was 22.3% (active). Besides, the inhibition of viability in test [12] was -5.7% (inactive). The viability decrease (inhibition) in test [13] was -1% (inactive); in test [14], -20.5% (inactive).
Take `N#Cc1c(NC(=O)c2ccc(F)c3ccccc23)sc2c1CCCC2`: in test [1], the liver cell % of control stood at 93.8%. In addition, in test [1], the parasite % of control is 163% (inactive). Further, the percent of negative control (+Dex) in test [2] was 118% (inactive). The z-score in test [2] was 0.625; in test [3], 1.47 (inactive); in test [4], -1.25 (inactive); in test [6] (setting [15]), -0.605 (inactive); in test [6] (setting [16]), 0.108. The fraction signal in [5] is 0.0065 (inactive).
As for `O=S(=O)(CCNCc1ccc(-c2ccc3ncnc(Nc4ccc(OCc5cccc(F)c5)c(Cl)c4)c3c2)o1)c1ccccc1`, the liver cell % of control in test [1] was found to be 108%. Besides, the parasite % of control in test [1] is 102% (inactive). In addition, the percent of negative control (+Dex) in test [2] is 96.5% (inactive). Also, the z-score in test [2] was -0.355; in [3], -0.37 (inactive); in test [4], 3.07 (inactive); in [6] (setting [15]) it was 0.171 (inactive); in test [6] (setting [16]), -0.45. Also, the fraction signal in test [5] was -0.004 (inactive).
The compound `Fc1ccc(-c2ncn(C3CCNCC3)c2-c2ccnc(Oc3cccc(C(F)(F)F)c3)n2)cc1` returned a liver cell % of control in test [1] of 97%. Moreover, in [1], the parasite % of control is 156% (inactive). Further, in test [2], the percent of negative control (+Dex) was 97% (inactive). Further, the z-score in test [2] is 0.355; in test [3], 0.19 (inactive); in [4], -0.64 (inactive); in test [6] (setting [15]), -0.429 (inactive); in test [6] (setting [16]), -0.412. Further, the fraction signal in [5] is 0.0045 (inactive).
The compound `O=S1CCN(Cc2ccc(-c3ccc4ncnc(Nc5ccc(OCc6cccc(F)c6)c(Cl)c5)c4c3)o2)CC1` yielded a liver cell % of control in test [1] of 103%. Further, the parasite % of control in [1] was 99.6% (inactive). In [2], the percent of negative control (+Dex) is 74.5% (inactive). Moreover, the z-score is -1.72 in test [2]; -0.375 (inactive) in test [3]; 13.5 (active) in test [4]; 0.445 (inactive) in [6] (setting [15]); -0.225 in [6] (setting [16]). Also, the fraction signal in test [5] was -0.007 (inactive).
As to `Fc1ccc(-c2ncn(C3CCNCC3)c2-c2ccnc(Oc3cccc(F)c3)n2)cc1`, in test [1], the liver cell % of control was found to be 80.2%. The parasite % of control in [1] was 175% (inactive). For the same compound, the percent of negative control (+Dex) in test [2] was 111% (inactive). Besides, the z-score was 0.615 in test [2]; -0.555 (inactive) in test [3]; -0.299 (inactive) in test [4]; -0.13 (inactive) in [6] (setting [15]); -0.344 in test [6] (setting [16]). The fraction signal in [5] was -0.0075 (inactive).
For the compound `CCCCCCCCCCCCCCCCCC(=O)O`, the nuclear beta-catenin stimulation in [7] (at 10 µM) was 0.8% (inactive); in test [7] (stimulation, at 2 µM), 0.7%. The insulin secretion stimulation in test [8] was -1.2% (inactive). Also, the viability decrease in test [9] is -8.8% (inactive). Also, in test [10], the tube area decrease was -12.7% (inactive). Further, the GLP1 secretion stimulation in test [11] is -0.3% (inactive). Further, the inhibition of viability in test [12] was 1.8% (inactive). Also, the viability decrease (inhibition) in [13] was 18.8% (inactive); in [14], -6.85% (inactive).
The compound `Fc1ccc(-c2ncn(C3CCNCC3)c2-c2ccnc(Oc3ccccc3)n2)cc1` came in with a liver cell % of control in test [1] of 73.1%. In addition, in [1], the parasite % of control is 120% (inactive). For the same compound, in test [2], the percent of negative control (+Dex) was 102% (inactive). The z-score is 0.6 in [2]; 0.255 (inactive) in [3]; 0.32 (inactive) in test [4]; -0.224 (inactive) in [6] (setting [15]); -0.286 in test [6] (setting [16]). Further, the fraction signal in test [5] is -0.004 (inactive).
In [1], `CS(=O)(=O)c1ccc(Oc2nccc(-c3c(-c4ccc(F)cc4)ncn3C3CCNCC3)n2)cc1` showed a liver cell % of control of 78.7%. Moreover, the parasite % of control in test [1] was 128% (inactive). Besides, the percent of negative control (+Dex) in test [2] is 92% (inactive). The z-score in [2] is 0.015; in [3] it was -0.505 (inactive); in [4], -0.16 (inactive); in [6] (setting [15]) it was -0.0537 (inactive); in test [6] (setting [16]), -0.376. The fraction signal in [5] is -0.008 (inactive).
With `NC(=O)CCc1ccccc1Oc1nccc(-c2c(-c3ccc(F)cc3)ncn2C2CCNCC2)n1`, the liver cell % of control in test [1] came to 91.6%. Moreover, in test [1], the parasite % of control is 151% (inactive). In addition, in test [2], the percent of negative control (+Dex) was 95.5% (inactive). Moreover, the z-score is 0.275 in test [2]; 0.875 (inactive) in [3]; 0.861 (inactive) in [4]; -0.2 (inactive) in [6] (setting [15]); -0.462 in [6] (setting [16]). The fraction signal in test [5] is -0.0055 (inactive).
As to `CC(=O)O[C@H]1CC[C@@]2(C)C(=CC[C@@H]3[C@@H]2CC[C@]2(C)C(C(C)=O)=CC[C@@H]32)C1`, the nuclear beta-catenin stimulation in test [7] (at 10 µM) was 3.7% (inactive); in [7] (stimulation, at 2 µM), 0.6%. Moreover, the insulin secretion stimulation in test [8] is 0.2% (inactive). The viability decrease in test [9] is 48% (inactive). Also, the tube area decrease in test [10] is 9.9% (inactive). Also, the GLP1 secretion stimulation in test [11] was -2% (inactive). For the same compound, in test [12], the inhibition of viability was 25.8% (inactive). For the same compound, the viability decrease (inhibition) in [13] is 60.1% (active); in [14] it was 14.9% (inactive).
In the case of `CCOc1ccccc1O[C@H](c1ccccc1)[C@H]1CNCCO1`, the nuclear beta-catenin stimulation in [7] (at 10 µM) was -0.4% (inactive); in test [7] (stimulation, at 2 µM) it was -2.9%. In addition, the insulin secretion stimulation in [8] was 5.4% (inactive). In test [9], the viability decrease is -2.9% (inactive). The tube area decrease in test [10] was -5.2% (inactive). Moreover, the GLP1 secretion stimulation in test [11] was 0.6% (inactive). Moreover, in test [12], the inhibition of viability was 22.7% (inactive). In addition, the viability decrease (inhibition) in test [13] was 6.2% (inactive); in test [14] it was 18.8% (inactive).
